Beta2AR agonist: human beta-2 adrenergic receptor agonism by FAP; P07550; Am2.2-beta2AR cells, FAP receptor internalization, flow cytometry; response, % (no concentration beside the values); 340,000 tested, 0.43% active; AID 504454;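 active means response above a set limit, near 3 SD of response in nonfluorescent compounds, cut at about 42% in these data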
Target sequence (P07550 whole entry, looked up): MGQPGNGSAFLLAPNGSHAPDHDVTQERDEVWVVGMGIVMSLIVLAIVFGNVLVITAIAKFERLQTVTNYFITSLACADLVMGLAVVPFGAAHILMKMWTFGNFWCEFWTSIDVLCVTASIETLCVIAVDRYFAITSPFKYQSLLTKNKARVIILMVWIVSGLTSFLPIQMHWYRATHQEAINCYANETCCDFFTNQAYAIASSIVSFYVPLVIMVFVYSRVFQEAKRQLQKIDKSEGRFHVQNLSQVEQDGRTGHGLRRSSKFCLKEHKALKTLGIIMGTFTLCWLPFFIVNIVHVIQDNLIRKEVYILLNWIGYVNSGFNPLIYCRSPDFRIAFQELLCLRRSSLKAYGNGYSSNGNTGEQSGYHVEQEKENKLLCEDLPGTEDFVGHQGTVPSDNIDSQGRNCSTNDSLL
NOD2 RIPK2 PPI: NOD2-RIPK2 protein interaction inhibition; inhibition, % at 4.98 µM; 360,000 tested, 0.38% active; CHO BLA complementation NOD2-RIPK2, CCF4 ratio; in the data active means inhibition above about 21%
TLR4 MyD88 comp: TLR4-MyD88 interaction inhibition in cells | O00206+Q99836 | HeLa CL3-4 TLR4/MyD88 BLA complementation, FRET ratio | inhibition, % at 8.4 µM | 200,000 tested, 0.18% active | AID 861; in the data active means inhibition above about 25%
TLR9-MyD88 inh: blocks human TLR9 binding to MyD88; Q9NR96+Q99836; CHO BLA complementation TLR9-MyD88, CCF4 FRET ratio; inhibition, % at 4.98 µM; 340,000 tested, 0.21% active;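 active means inhibition above the mean over all tested compounds plus 3 SD, cut at about 21% in these data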
NTR1 agonist: activates human neurotensin receptor 1; 330,000 tested, 0.17% active; NTR1-U2OS beta-arrestin-GFP spot imaging, agonist mode; AID 493036; activation, % at 20 µM;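 active means activation at or above 40% of the spot to cytoplasm intensity ratio, with at least 20 cells analyzed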
ABHD5-PLIN5 inh: blocks binding of human ABHD5 to perilipin-5; Q00G26+Q8WTS1; Split G. princeps luciferase complementation, luminescence, 4 h; inhibition, % at 4 µM; 360,000 tested, 0.78% active; AID 602281;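 active means inhibition above the mean inhibition across every tested compound plus 3 SD, cut at about 22% in these data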
B2AR ag CP1: agonists of human beta-2 adrenergic receptor | shares compounds with Beta2AR agonist | AID 540358 | Am2.2-beta2AR cells, FAP surface receptor, flow cytometry; stronger effect = lower value | 1,100 tested, 25% active | percent response (surface receptor), % at 10 µM;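 active means surface receptor percent response at or below 58%, roughly 3 SD from nonfluorescent compounds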
FAP fluor counter: fluorescence artifact in beta-2AR agonist FAP counterscreen | AID 588765 | Am2.2 cells, FAP fluorogen flow cytometry; stronger effect = lower value | calls only at 10 µM | 1,100 tested, under 10 active | shares compounds with Beta2AR agonist;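 active means percent response below a set limit in fluorescence channel 1 and below 50% in channel 8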
Hits are given with their value. This is a sample that favours compounds with a hit; in the whole collection about 1.5% have one here.

Screening CC1CCN(S(=O)(=O)c2ccc(C(=O)Nc3nnc(-c4ccco4)o3)cc2)CC1 returned Beta2AR agonist 51, NOD2 RIPK2 PPI inactive, TLR9-MyD88 inh inactive, NTR1 agonist inactive, ABHD5-PLIN5 inh inactive, B2AR ag CP1 inactive and FAP fluor counter inactive.
O=C(Nc1nnc(-c2ccco2)o1)c1ccc(S(=O)(=O)N2CCCC2)cc1 was read as Beta2AR agonist inactive, NOD2 RIPK2 PPI inactive, TLR4 MyD88 comp inactive, TLR9-MyD88 inh inactive, NTR1 agonist inactive and ABHD5-PLIN5 inh inactive.
`CN(Cc1ccccc1)S(=O)(=O)c1ccc(NS(=O)(=O)Cc2ccccc2)cc1` gave Beta2AR agonist 48, NOD2 RIPK2 PPI inactive, TLR4 MyD88 comp inactive, TLR9-MyD88 inh inactive, NTR1 agonist inactive, ABHD5-PLIN5 inh inactive, B2AR ag CP1 34 and FAP fluor counter inactive.
`CCCCNC(=O)C(NC(=O)c1ccc2ccccc2c1)C(=O)c1ccccc1` (centres undefined) gave NOD2 RIPK2 PPI inactive and ABHD5-PLIN5 inh inactive.
For O=C(Nc1ncc2c(n1)CC(c1ccccc1)CC2=O)c1ccco1 (centres undefined) the results were Beta2AR agonist inactive, NOD2 RIPK2 PPI inactive, TLR4 MyD88 comp inactive, TLR9-MyD88 inh inactive, NTR1 agonist inactive and ABHD5-PLIN5 inh inactive.
`O=C(Nc1ncc2c(n1)CC(c1cccc(Cl)c1)CC2=O)c1ccco1` (centres undefined) gave Beta2AR agonist 43, NOD2 RIPK2 PPI inactive, TLR9-MyD88 inh inactive, NTR1 agonist inactive, ABHD5-PLIN5 inh inactive, B2AR ag CP1 inactive and FAP fluor counter inactive.
Screening CC1CCCN(C(=O)COC(=O)c2ccc[nH]c2=O)C1 (centres undefined) returned Beta2AR agonist 51.0, NOD2 RIPK2 PPI inactive, TLR4 MyD88 comp inactive, TLR9-MyD88 inh inactive, NTR1 agonist inactive, ABHD5-PLIN5 inh inactive, B2AR ag CP1 inactive and FAP fluor counter inactive.
`Cn1nnnc1Sc1ncnc2scc(-c3ccc(Br)cc3)c12` gave Beta2AR agonist 67.8, NOD2 RIPK2 PPI inactive, TLR9-MyD88 inh inactive, NTR1 agonist inactive, ABHD5-PLIN5 inh inactive, B2AR ag CP1 32.4 and FAP fluor counter inactive.
Screening Cc1ccc(SCC(=O)Nc2ccccc2N2CCOCC2)cc1 returned Beta2AR agonist inactive, NOD2 RIPK2 PPI inactive, TLR9-MyD88 inh inactive, NTR1 agonist inactive and ABHD5-PLIN5 inh inactive.
COc1cc(OC)cc(C(=O)Oc2c(CN3CCOCC3)cc(Cl)c3cccnc23)c1 was read as Beta2AR agonist inactive, NOD2 RIPK2 PPI inactive, TLR9-MyD88 inh inactive, NTR1 agonist inactive, ABHD5-PLIN5 inh inactive, B2AR ag CP1 inactive and FAP fluor counter inactive.
`COc1cccc(CN2CCC(Oc3ccc(C(=O)N4CCCCC4)cc3)CC2)c1` gave Beta2AR agonist inactive, NOD2 RIPK2 PPI inactive, TLR9-MyD88 inh inactive, NTR1 agonist inactive, ABHD5-PLIN5 inh inactive, B2AR ag CP1 inactive and FAP fluor counter inactive.
For CCOC(=O)C1(C)CCCN(C(=O)c2cccc(OC(F)(F)F)c2)C1 (centres undefined) the results were NOD2 RIPK2 PPI inactive and ABHD5-PLIN5 inh inactive.
For OC(c1cccc(Cl)c1)c1ncc(-c2cccc3ccccc23)[nH]1 (centres undefined) the results were NOD2 RIPK2 PPI inactive and ABHD5-PLIN5 inh inactive.
Screening CN1C[C@@H]2[C@@H]3C(=O)N(C)C(=O)[C@@H]3[C@](Cc3ccccc3)(C1=O)N2C(=O)c1ccc(Cl)cc1 returned Beta2AR agonist inactive, NOD2 RIPK2 PPI inactive, TLR9-MyD88 inh inactive and ABHD5-PLIN5 inh inactive.
For O=C1/C(=C\c2ccccc2)CCC/C1=C/c1ccccc1 the results were Beta2AR agonist inactive, NOD2 RIPK2 PPI inactive, TLR9-MyD88 inh inactive and ABHD5-PLIN5 inh inactive.
`COc1ccc(-c2nc3c4ccccc4ccn3c2CN2CCOCC2)cc1OC` gave Beta2AR agonist 53, NOD2 RIPK2 PPI inactive, TLR9-MyD88 inh inactive, NTR1 agonist inactive, ABHD5-PLIN5 inh inactive, B2AR ag CP1 41 and FAP fluor counter inactive.
C=CCn1c(CCNC(=O)c2cccs2)nnc1SCC(=O)c1ccc(Br)cc1 was read as Beta2AR agonist 98.1, NOD2 RIPK2 PPI inactive, TLR4 MyD88 comp inactive, TLR9-MyD88 inh inactive, NTR1 agonist inactive, ABHD5-PLIN5 inh inactive, B2AR ag CP1 18.6 and FAP fluor counter inactive.
Screening CCc1ccc(CNC(=O)c2ccc(NC(=O)C3=CSCCO3)cc2)cc1 returned Beta2AR agonist 102, NOD2 RIPK2 PPI inactive, TLR9-MyD88 inh inactive, NTR1 agonist inactive, ABHD5-PLIN5 inh inactive, B2AR ag CP1 27 and FAP fluor counter inactive.
Screening Nc1ncnc2c1ncn2C1C=C(CO)C(O)C1O (centres undefined) returned Beta2AR agonist inactive, NOD2 RIPK2 PPI inactive, TLR9-MyD88 inh inactive and ABHD5-PLIN5 inh inactive.
Cc1ccc(-c2nnc(SCc3nc4ccccc4[nH]3)n2Cc2ccco2)cc1 was read as Beta2AR agonist inactive, NOD2 RIPK2 PPI inactive, TLR4 MyD88 comp inactive, TLR9-MyD88 inh inactive, NTR1 agonist inactive, ABHD5-PLIN5 inh inactive, B2AR ag CP1 inactive and FAP fluor counter inactive.
Screening Cc1cccc(-c2nnc(SCc3nc4ccccc4[nH]3)n2Cc2ccco2)c1 returned Beta2AR agonist inactive, NOD2 RIPK2 PPI inactive, TLR4 MyD88 comp inactive, TLR9-MyD88 inh inactive, NTR1 agonist inactive, ABHD5-PLIN5 inh inactive, B2AR ag CP1 inactive and FAP fluor counter inactive.
`Cc1ccccc1C(=O)OC1CCCN(C)C1` (centres undefined) gave Beta2AR agonist 49, NOD2 RIPK2 PPI inactive, TLR9-MyD88 inh inactive, NTR1 agonist inactive, ABHD5-PLIN5 inh inactive, B2AR ag CP1 inactive and FAP fluor counter inactive.
Screening CCC(=C(c1ccccc1)c1ccc(OCCN(C)C)cc1)c1ccccc1 returned NOD2 RIPK2 PPI inactive and ABHD5-PLIN5 inh inactive.
CNCC(O)c1ccc(OC(=O)C(C)(C)C)c(OC(=O)C(C)(C)C)c1 (centres undefined) was read as Beta2AR agonist inactive, NOD2 RIPK2 PPI inactive, TLR9-MyD88 inh inactive, NTR1 agonist inactive, ABHD5-PLIN5 inh inactive, B2AR ag CP1 46 and FAP fluor counter inactive.
Cc1cc(C)n(-c2nc(SCC(=O)Nc3nccs3)c3c4c(sc3n2)COC(C)(C)C4)n1 was read as Beta2AR agonist 93, NOD2 RIPK2 PPI inactive, TLR4 MyD88 comp inactive, TLR9-MyD88 inh inactive, NTR1 agonist inactive, ABHD5-PLIN5 inh inactive, B2AR ag CP1 inactive and FAP fluor counter inactive.
Screening O=C1CCC(=O)N1c1nc2nc(-c3ccccc3)cc(=O)n2[nH]1 returned Beta2AR agonist 43, NOD2 RIPK2 PPI inactive, TLR4 MyD88 comp inactive, TLR9-MyD88 inh inactive, NTR1 agonist inactive, ABHD5-PLIN5 inh inactive, B2AR ag CP1 inactive and FAP fluor counter inactive.
For Nc1cc(N)cc(-c2nc3ccccc3o2)c1 the results were Beta2AR agonist 43, NOD2 RIPK2 PPI inactive, TLR9-MyD88 inh inactive, NTR1 agonist inactive, ABHD5-PLIN5 inh inactive, B2AR ag CP1 inactive and FAP fluor counter inactive.

Source: PubChem BioAssay (several laboratories)
